Results published in PubChem BioAssay AID2685 (National Center for Advancing Translational Sciences (NCATS), 2010).
Among all 320,000 compounds or so, about 2,100 (0.66%) were called active. Another 53% or so got no clear call; they are omitted. The call rests on the fitted dose curve; in most records, active means well fitted inhibition curve with a large enough effect in the signal ratio, with a control signal flat (not every such curve was filed as active); inconclusive means small, poorly fitted or top-dose-only effect, or effect the other way, or a change in a side signal; inactive means flat fitted curve, though single readings scatter; the % refers to the signal ratio. The list comes from a sample in which actives are over-represented; it also holds similar structures and randomly drawn compounds.

Test: qHTS Assay for Lipid Storage Modulators in Drosophila S3 Cells;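 on cell number change: cells counted by Cell Tracker Red CMTPX staining in the red channel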
Conditions: BODIPY lipid droplet fluorescence, 18-24 h, cells fed with added oleic acid; cell number change: measured here: cell count max response; series mostly up to 46.1 µM
How it was run: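 Drosophila S3 cells got compounds at several concentrations plus oleic acid (400 uM solution). Laser-scanning cytometry with 488 nm excitation read lipid droplets at 500-530 nm and cells at 575-640 nm. Percent activity was relative to 20 uM Triacsin C.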
Potency means the concentration at half of the fitted maximal effect.

Row | SMILES | Potency | cell number change [%]
1 | COCCCn1c(=O)c2sccc2n2c(CCCC(=O)NCc3ccccc3)nnc12 | inactive | 12.6
2 | CCOC(=O)c1ccc(NC(=O)Cn2c(=O)oc3ccccc32)cc1 | inactive | 2.64
3 | CCOc1ccc(NC(=O)CSc2nnc(CNC(=O)c3ccco3)o2)cc1 | inactive | 12.8
4 | O=C(Nc1cccc2ncccc12)c1ccc([N+](=O)[O-])o1 | 16.4 µM (active) | 26.1
5 | CN1C(=O)C(=C2CCCCCC2)SC1=S | inactive | -2.61
6 | Cc1cccc(C(=O)Nc2ccc(C(=O)/C=C/c3ccncc3)cc2)c1 | 6.51 µM (active) | -3.72
7 | Fc1ccc(N/N=C(/c2ccccc2)c2ccccn2)cc1 | inactive | 9.54
8 | Cc1ccc(S(=O)(=O)N(CC(=O)N2CCCCC2)c2cccc(C)c2)cc1 | inactive | -21.5
9 | COc1cc(OC)cc(C(=O)Nc2ccc(C(=O)c3ccncc3)cc2)c1 | inactive | 2.59
10 | Cc1ccc(NC(=O)c2cccc(C(F)(F)F)c2)cc1NC(=O)c1[nH]cnc1C(N)=O | 0.517 µM (active) | -5.2
11 | Cc1cc(C)c(O)c(-c2cc(C(=O)Nc3cccnc3)[nH]n2)c1 | inactive | -5.15
12 | CN(C)S(=O)(=O)c1cccc(NC(=O)COC(=O)CCc2nc3ccccc3s2)c1 | inactive | 27.2
13 | Cc1ccc(NC(=O)CC2Oc3ccc(C)cc3NC2=O)c(C)c1 (stereo unspecified) | inactive | 7.72
14 | CCC(=O)Oc1ccc2oc(=O)cc(C)c2c1 | inactive | -1.41
15 | C=CCn1c(C)c(C(C)=O)c(N2CCCC2)nc1=S | inactive | 0.195
16 | CCOC(=O)N1CCC(N(CCN(C)C)C(=S)Nc2ccccc2OC)CC1 | inactive | 7.57
17 | COc1ccc(C(=O)NC2CCCc3c2cnn3-c2cc(F)cc(F)c2)c(OC)c1OC (stereo unspecified) | inactive | 
18 | Cc1ccc(S(=O)(=O)Nc2cc(C(C)C)c(O)cc2C)cc1 | inactive | -20
19 | O=C(NCCCn1ccnc1)c1cc2cc([N+](=O)[O-])ccc2oc1=O | inactive | 15.7
20 | O=C1C=C(NCCN2CCOCC2)CC(c2ccccc2)C1 (stereo unspecified) | inactive | -2.43
21 | COc1ccc(-c2cc(C(=O)N3CCCCCC3)c3ccccc3n2)c(OC)c1 | inactive | 
22 | O=C(C1CC(=O)N(c2ccc(Cl)cc2)C1)N1CCC(c2nc3ccccc3[nH]2)CC1 (stereo unspecified) | inactive | 
23 | CCN(c1cccc(C)c1)S(=O)(=O)c1cc(CN2C(=O)c3cccnc3C2=O)ccc1OC | 8.2 µM (active) | 7.63

Row | SMILES | Potency | cell number change [%]
24 | Cc1cccc(N2CCN(C(=O)COc3ccc4c(c3)CCC4)CC2C)c1 (stereo unspecified) | 2.06 µM (active) | -2.19
25 | Cc1ccc(OCCn2cc(Br)c(=O)[nH]c2=O)cc1 | inactive | -2.4
26 | CS(=O)(=O)c1ccc2nc(NC(=O)c3cccc(Cl)c3)sc2c1 | inactive | 5.93
27 | Cc1cc(C)nc(SCC(=O)c2ccc([N+](=O)[O-])cc2)n1 | inactive | 
28 | Cc1ccc(-c2noc(C3CCCN(C(=O)c4ccccc4Br)C3)n2)cc1 (stereo unspecified) | 18.4 µM (active) | -26.6
29 | CCCNC(=O)c1oc2ccc3c(c2c1C)C(O)CC(C)(C)O3 (stereo unspecified) | inactive | 11.7
30 | O=C(CCS(=O)(=O)c1ccc(F)cc1)Nc1nc(-c2ccncc2)cs1 | inactive | -16.7
31 | COc1ccc(C)cc1N1CC(C(=O)Nc2ccccc2N2CCCCC2)CC1=O (stereo unspecified) | 1.03 µM (active) | 3.68
32 | COc1ccc(-c2nc(SCC(=O)NC3CCCCC3)n[nH]2)cc1 | inactive | -21.7
33 | O=[N+]([O-])c1cc(S(=O)(=O)N2CCCCCC2)ccc1Cl | inactive | -8.42
34 | CCCCN1C(=O)/C(=C2\SC(N3CCOCC3)=NC2=O)c2ccccc21 | 8.2 µM (active) | -1.69
35 | COC(=O)c1cc2c(N)c(C(=O)c3ccccc3)sc2nc1C(OC)OC | inactive | -8.65
36 | CC(C)CC(NC(=O)C1CCC(=O)N1C(=O)OCc1ccccc1)C(=O)NC(Cc1ccccc1)C(N)=O (stereo unspecified) | inactive | 10.8
37 | CCCCN(c1ccccc1)c1ncnc2nc[nH]c12 | inactive | 0.284
38 | O=C1c2cc(Cl)ccc2OC2(CCNCC2)C12CC(c1ccccc1)=NO2 (stereo unspecified) | inactive | 8.66
39 | COc1ccc(NC(=O)Nc2ccc(OC)cc2)cc1 | inactive | -101
40 | O=C(c1cccnc1)N1CCN(S(=O)(=O)c2ccc(Cl)cc2)CC1 | inactive | -4.89
41 | O=C(COC(=O)CC1CCCC1)Nc1ccc(Cl)cn1 | inactive | 2.11
42 | COc1cc(C(=O)NCc2nnc(SCC(=O)Nc3cc(C)cc(C)c3)o2)cc(OC)c1OC | inactive | 6.53
43 | CCN1CCc2c(sc(NC(=O)c3ccc(S(=O)(=O)N(C)CC4CCCO4)cc3)c2C(N)=O)C1 (stereo unspecified) | 2.91 µM (active) | -26.3
44 | Cc1ccc(S(=O)(=O)CCSc2ccc(C(F)(F)F)cn2)cc1 | inactive | 21.4
45 | CCc1nnc(NC(=O)CCC(=O)NCc2ccc(C)cc2)s1 | inactive | 
46 | O=C(NCCN1CCOCC1)c1cccn2c(=O)c3c4c(sc3nc12)CCCC4 | inactive | -12.5

Row | SMILES | Potency | cell number change [%]
47 | CC(=O)NNC(=S)NCCc1ccccc1 | inactive | 6.47
48 | CC(C)CCNC(=O)CN(Cc1ccccc1)C(=O)CCC(=O)Nc1nccs1 | inactive | 2.61
49 | COc1ccc(OC)c(NC(=O)COC(=O)c2c(C)noc2C)c1 | 4.61 µM (active) | -7.27
50 | O=C(CN1CCN(C(=O)c2ccco2)CC1)Nc1cc(Cl)ccc1Cl | inactive | -13.1
51 | COc1cccc(NC(=O)CSc2nnnn2C2CCCC2)c1 | 8.2 µM (active) | -5.13
52 | O=C(C1COc2ccccc2O1)N1CCCCC1 (stereo unspecified) | inactive | 3.75
53 | C=CCn1c(C)cc(C(=O)COC(=O)c2ccc(N)c([N+](=O)[O-])c2)c1C | inactive | 5.39
54 | O=C(c1ccco1)N1CCN(S(=O)(=O)c2cccc([N+](=O)[O-])c2)CC1 | inactive | -1.91
55 | COCCn1c(SCC(=O)NNC(=O)c2ccccc2)nc2ccccc2c1=O | inactive | 22
56 | CCc1ccc(CN2CCCC(CCC(=O)N3CCN(c4ccccn4)CC3)C2)o1 (stereo unspecified) | inactive | 5.55
57 | COc1ccc(CCNC(=O)C(=O)NCC2OCCN2S(=O)(=O)c2cccs2)cc1 (stereo unspecified) | inactive | 0.232
58 | CC(=O)c1nn(-c2ccccc2)cc1C(=O)c1cccc(Br)c1 | inactive | -13.3
59 | Cc1ccccc1NC(=O)COC(=O)c1ccc(S(C)(=O)=O)c([N+](=O)[O-])c1 | 25.9 µM (active) | -15.7
60 | Cc1ccc(C(=O)NNC(=O)CSc2nnc3c(n2)[nH]c2ccc(F)cc23)cc1 | inactive | 6.2
61 | Cc1c(C(=O)N/N=C/C(C)C)[nH]c2ccc([N+](=O)[O-])cc12 | inactive | -4.9
62 | c1ccc(-c2csc3ncnc(N4CCOCC4)c23)cc1 | inactive | -6.12
63 | O=C(CCc1nnc2n(Cc3ccc(Cl)cc3)c(=O)c3ccccc3n12)NCCCN1CCOCC1 | inactive | 
64 | O=c1nc(-c2ccccc2)cc(C(F)(F)F)[nH]1 | inactive | -9.42
65 | CCCOc1ccc(/C=C2\SC(N)=NC2=O)cc1OC | inactive | 8.06
66 | Cc1ccc(-n2nc3c(=O)n(CC(=O)NCc4ccc(C)o4)nc(C)c3c2C)cc1 | inactive | -10.7
67 | Cc1cc2oc(C(=O)N3CCN(CCc4ccccn4)CC3)c(C)c2cc1C | inactive | 
68 | COC(=O)c1ccccc1NC(=O)CNc1ccc(F)c(S(=O)(=O)N2CCOCC2)c1 | 3.26 µM (active) | 0.245
69 | COc1ccc(NC(=O)CN2C(=O)NC3(CCCC3)C2=O)c(OC)c1 | inactive | -7.62

Row | SMILES | Potency | cell number change [%]
70 | Cc1ccc(S(=O)(=O)NCc2ccccc2)cc1C(=O)NCc1ccccn1 | inactive | -8.5
71 | O=C(Nc1cccc(S(=O)(=O)N2CCCCC2)c1)c1ccccn1 | inactive | 20.1
72 | O=[N+]([O-])c1ccc(-c2nc(-c3cccs3)c(-c3cccs3)[nH]2)cc1 | 23.1 µM (active) | 7.44
73 | O=C(CN(Cc1ccccc1)C(=O)CCC(=O)Nc1ccccn1)NCc1ccc(F)cc1 | inactive | 7.92
74 | CCN1CCN(c2ccc(S(=O)(=O)N3CCCCC3)cc2NC(=O)c2ccc(F)cc2)CC1 | inactive | 
75 | CCc1ccc(NC(=O)c2nc(S(=O)(=O)Cc3ccccc3)ncc2Cl)cc1 | 1.16 µM (active) | -18.2
76 | CC(C)Cn1c(CCNC(=O)c2ccco2)nc2ccccc21 | 3.66 µM (active) | 
77 | COc1ccc(CC(=O)N/N=C(\C)CC(=O)Nc2ccc3c(c2)OCCO3)cc1OC | inactive | -9.52
78 | Cc1cc(OCC(=O)NNC(=S)NCC2CCCO2)cc(C)c1Cl (stereo unspecified) | inactive | -9.63
79 | O=C(CN1CCN(S(=O)(=O)c2ccccc2[N+](=O)[O-])CC1)Nc1ccc(N2CCOCC2)cc1 | inactive | 26.6
80 | COc1ccc(-n2c(=O)cc(N3CCN(Cc4ccccc4)CC3)[nH]c2=O)cc1 | inactive | -3.15
81 | Cc1cccc(NC(=O)CSc2nnc(CNC(=O)c3ccco3)o2)c1 | inactive | -11.3
82 | COc1ccc(/C=C/C(=O)c2ccc([N+](=O)[O-])o2)cc1 | inactive | 5.86
83 | CC(/C=C/c1ccccc1)=N/NC(=O)c1cnccn1 | inactive | 9.37
84 | CCOC(=O)N1CCN(C(=O)CCc2cc(OC)c(OC)c(OC)c2)CC1 | inactive | 18.4
85 | CCOC(=O)c1ccc(NC(=S)N2CCCC(C)C2)cc1 (stereo unspecified) | inactive | 4.19
86 | O=C(Nc1ccc(S(=O)(=O)N2CCOCC2)cc1)c1cccc(Br)c1 | inactive | -4.91
87 | CC(C)=C1C2CCC1C(C(=O)NCc1ccccc1)C2C(=O)O (stereo unspecified) | 25.9 µM (active) | -4.67
88 | CC(C)(C)c1ccc(C(=O)N2CCC3(CC2)NCCc2[nH]cnc23)cc1 | inactive | 22.1
89 | CCCCOc1ccc(C(=O)N=c2sccn2C)cc1OC | inactive | -1.16
90 | COc1ccc(-n2nc([N+](=O)[O-])c(=NCCc3ccc(C)cc3)n2O)cc1 | inactive | -0.674
